Results on three molecules are retold here after PubChem BioAssay (EPA / NIEHS).

Read-out in assay [1]: Interleukin-8 (IL8), CXCL8 (gene 3576)
As to the kind of experiment: BSK_3C_IL8: BioMAP Diversity Plus: 3C Assay for Interleukin-8 (IL8) Biomarker Activity (AID 2283020). The note with it: primary human endothelial cells (HUVEC); actives raise or lower the signal. In outline:
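ELISA read-out of IL-8 from human umbilical vein endothelium, measured 24 h after chemical dosing. Activity is expressed relative to DMSO negative control, with both increases and decreases fitted.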

Read-out in assay [2]: Monokine induced gamma interferon (MIG), CXCL9 (gene 4283)
As to the kind of experiment: BSK_3C_MIG: BioMAP Diversity Plus: 3C Assay for Monokine induced gamma interferon (MIG) Biomarker Activity (AID 2283021). The note with it: primary human endothelial cells (HUVEC); actives raise or lower the signal. In a few lines: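 Read-out is ELISA detection of MIG on human umbilical vein endothelial cells, taken 24 h after dosing. Gain or loss of signal was scored relative to DMSO controls using bidirectional curve fitting.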

Assay [3] addresses human Vitamin D Receptor (VDR), VDR (gene 7421) (UniProt P11473). Nature of the assay: ATG_VDR_TRANS: Attagene TRANS-FACTORIAL HepG2 Assay for human Vitamin D Receptor (VDR) (AID 2283022; active = hit-call score of the fitted dose curve at least 0.9, where 1 is the maximum). In outline: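 HepG2 cells were transiently transfected with GAL4-UAS reporter units and a chimeric VDR-Gal4 construct, then dosed for 24 hours. Reporter mRNA was quantified by RT-PCR, fluorescent labeling, HpaI digestion and capillary electrophoresis; gain of signal analysed vs DMSO.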

Assay [4] can be described thus: BSK_3C_SRB: Viability Assessment in the BioMAP Diversity Plus: 3C Assay (AID 2283023).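 Note: fitted both ways against DMSO so a hit may be signal rise or drop.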 The note with it: primary human endothelial cells (HUVEC). In outline:
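Human umbilical vein endothelial cells in the 3C system, treated 24 h. Total protein measured by 0.1% sulforhodamine B staining after 10% TCA fixation, read at 560 nm; bidirectional fit versus DMSO.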

Read-out in assay [5]: Matrix Metallopeptidase 1 (MMP1), MMP1 (gene 4312)
Nature of the assay: BSK_BE3C_MMP1: BioMAP Diversity Plus: BE3C Assay for Matrix Metallopeptidase 1 (MMP1) Biomarker Activity (AID 2283024). Conditions: primary human bronchial epithelial cells; actives raise or lower the signal. In outline: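 Human bronchial epithelial cells (BE3C system) exposed to compound for 24 h; MMP1 then quantified by ELISA. Activity was fitted in both directions relative to DMSO.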

Assay [6] is described as follows: BSK_3C_Vis: BioMAP Diversity Plus: 3C Assay for Morphology Visualization (AID 2283025).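 Note: fitted both ways so gain or loss versus DMSO counts.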 Conditions: primary human endothelial cells (HUVEC). In outline:
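Chemicals were added to primary human umbilical vein endothelium, cells were incubated 24 h, and morphology was then visualized by light microscopy. Gain or loss of signal was fitted bidirectionally relative to DMSO.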

Read-out in assay [7]: Pselectin, SELP (gene 6403)
As to the kind of experiment: BSK_4H_Pselectin: BioMAP Diversity Plus: 4H Assay for Pselectin Biomarker Activity (AID 2283026). The note with it: primary human endothelial cells (HUVEC); actives raise or lower the signal. In a few lines: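 ELISA read-out of P-selectin on human umbilical vein endothelium after 24 h of dosing. Values derive from bidirectional fitting relative to DMSO. Parallel SRB protein staining flagged overt cytotoxicity.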

Assay [8] can be described thus: BSK_4H_SRB: Viability Assessment in the BioMAP Diversity Plus: 4H Assay (AID 2283027).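 For AC50: curves fitted both ways versus DMSO so AC50 may be loss or gain.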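 Note: cells exposed to compound for 24 h before staining.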 Conditions: primary human endothelial cells (HUVEC). In a few lines:
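Human umbilical vein endothelial cells, 24 h after chemical dosing; total protein measured by 0.1% sulforhodamine B staining after 10% TCA fixation, read at 560 nm. Bidirectional fitting against DMSO.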

Assay [9] can be described thus: BSK_BE3C_SRB: Viability Assessment in the BioMAP Diversity Plus: BE3C Assay (AID 2283028).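 For AC50: fitted both ways so AC50 may mark signal gain or loss versus DMSO.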 The note with it: primary human bronchial epithelial cells. In a few lines:
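Human bronchial epithelial primary cells in confluent culture, 24 h after chemical dosing; total protein by 0.1% SRB staining after 10% TCA fixation, read at 560 nm. Bidirectional fitting versus DMSO baseline.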

Read-out in assay [10]: Urokinase-type plasminogen activator receptor (uPAR), PLAUR (gene 5329)
As to the kind of experiment: BSK_4H_uPAR: BioMAP Diversity Plus: 4H Assay for Urokinase-type plasminogen activator receptor (uPAR) Biomarker Activity (AID 2283030). Conditions: primary human endothelial cells (HUVEC); actives raise or lower the signal. In outline: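 Human umbilical vein endothelial cells in the 4H system, 24 h after chemical dosing. Cell-surface uPAR measured by ELISA, fitted in both directions versus DMSO; cytotoxicity checked by SRB total protein in parallel cultures.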

Read-out in assay [11]: Vascular endothelial growth factor receptor 2 (Homo sapiens) (UniProt P35968)
As to the kind of experiment: BSK_4H_VEGFRII: BioMAP Diversity Plus: 4H Assay for Vascular endothelial growth factor receptor 2 (VEGFR2) Biomarker Activity (AID 2283031).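 For AC50: cell-surface VEGFR2 protein level quantified by ELISA.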 Conditions: primary human endothelial cells (HUVEC); actives raise or lower the signal. In outline: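 Primary human umbilical vein endothelial cells (4H system), 24 h exposure; cell-surface VEGFR2 measured by ELISA. Bidirectional fitting versus DMSO; cytotoxicity checked in parallel by SRB total-protein staining.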

Read-out in assay [12]: Human Leukocyte Antigen - DR isotype (HLADR), HLA-DRA (gene 3122)
Nature of the assay: BSK_BE3C_HLADR: BioMAP Diversity Plus: BE3C Assay for Human Leukocyte Antigen - DR isotype (HLADR) Biomarker Activity (AID 2283032). The note with it: primary human bronchial epithelial cells; actives raise or lower the signal. In a few lines:
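ELISA read-out of HLA-DR on human lung bronchial epithelial primary cells, measured 24 h post-dosing. Both increases and decreases were scored relative to DMSO vehicle.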

Read-out in assay [13]: Vascular cell adhesion molecule 1 (VCAM1), VCAM1 (gene 7412)
As to the kind of experiment: BSK_4H_VCAM1: BioMAP Diversity Plus: 4H Assay for Vascular cell adhesion molecule 1 (VCAM1) Biomarker Activity (AID 2283033).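 For outcome: cell-surface VCAM-1 protein measured by ELISA.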 The note with it: primary human endothelial cells (HUVEC); actives raise or lower the signal. In outline:
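ELISA read-out of VCAM-1 on human umbilical vein endothelium 24 hours after chemical dosing; gain or loss of signal was fitted relative to DMSO, with sulforhodamine B staining of parallel cultures flagging overt cytotoxicity.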

Read-out in assay [14]: Interferon-gamma inducible Protein 10 (IP10), CXCL10 (gene 3627)
Nature of the assay: BSK_BE3C_IP10: BioMAP Diversity Plus: BE3C Assay for Interferon-gamma inducible Protein 10 (IP10) Biomarker Activity (AID 2283034). The note with it: primary human bronchial epithelial cells; actives raise or lower the signal. In outline:
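Chemical is dosed onto human lung bronchial epithelial primary cells, cultures are incubated 24 h, and IP-10 is then quantified by ELISA. Gain or loss of signal is fitted in both directions relative to DMSO.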

Read-out in assay [15]: Monokine induced gamma interferon (MIG), CXCL9 (gene 4283)
Nature of the assay: BSK_BE3C_MIG: BioMAP Diversity Plus: BE3C Assay for Monokine induced gamma interferon (MIG) Biomarker Activity (AID 2283035). The note with it: primary human bronchial epithelial cells; actives raise or lower the signal. In a few lines: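 Primary human bronchial epithelial cells treated for 24 h; MIG levels measured by ELISA, fitted bidirectionally versus DMSO. Parallel SRB total-protein staining assessed cytotoxicity.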

Read-out in assay [16]: Transforming growth factor beta 1 (TGFb1), TGFB1 (gene 7040)
As to the kind of experiment: BSK_BE3C_TGFb1: BioMAP Diversity Plus: BE3C Assay for Transforming growth factor beta 1 (TGFb1) Biomarker Activity (AID 2283036;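 for outcome: TGF-b1 protein level measured by ELISA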). Conditions: primary human bronchial epithelial cells; actives raise or lower the signal. In a few lines:
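Primary human lung bronchial epithelial cells; compound exposure 24 h; TGF-b1 by ELISA; bidirectional fit, DMSO baseline. Parallel SRB total-protein staining for cytotoxicity.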

Read-out in assay [17]: Plasminogen activator inhibitor-1 (PAI1), SERPINE1 (gene 5054)
Nature of the assay: BSK_BE3C_PAI1: BioMAP Diversity Plus: BE3C Assay for Plasminogen activator inhibitor-1 (PAI1) Biomarker Activity (AID 2283037). Conditions: primary human bronchial epithelial cells; actives raise or lower the signal. In a few lines: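 Primary human lung bronchial epithelial cells; chemical dosing; 24 h; PAI-1 measured by ELISA; bidirectional fit referenced to DMSO as negative control.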

Read-out in assay [18]: Urokinase-type plasminogen activator receptor (uPAR), PLAUR (gene 5329)
Nature of the assay: BSK_BE3C_uPAR: BioMAP Diversity Plus: BE3C Assay for Urokinase-type plasminogen activator receptor (uPAR) Biomarker Activity (AID 2283039).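 For outcome: cells exposed to compound for one day before measurement.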 The note with it: primary human bronchial epithelial cells; actives raise or lower the signal. In outline:
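Human bronchial epithelial primary cells; chemical exposure 24 h; uPAR by ELISA; bidirectional fit vs DMSO control.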

Values joined by “and” are separate entries in the source; they are usually repeats but may differ in a detail not shown here. Identical values can stand only once. Records with an inconclusive call do not appear. A structure can be active in one record and inactive in another. Active and inactive are the calls of the source. Rule for the calls, unless noted: active = hit-call score of the fitted dose curve at least 0.9, where 1 is the maximum; inactive = score below 0.9.

Chain of human Vitamin D Receptor (VDR), VDR (gene 7421) (P11473 whole entry, looked up, the tested form may be a part): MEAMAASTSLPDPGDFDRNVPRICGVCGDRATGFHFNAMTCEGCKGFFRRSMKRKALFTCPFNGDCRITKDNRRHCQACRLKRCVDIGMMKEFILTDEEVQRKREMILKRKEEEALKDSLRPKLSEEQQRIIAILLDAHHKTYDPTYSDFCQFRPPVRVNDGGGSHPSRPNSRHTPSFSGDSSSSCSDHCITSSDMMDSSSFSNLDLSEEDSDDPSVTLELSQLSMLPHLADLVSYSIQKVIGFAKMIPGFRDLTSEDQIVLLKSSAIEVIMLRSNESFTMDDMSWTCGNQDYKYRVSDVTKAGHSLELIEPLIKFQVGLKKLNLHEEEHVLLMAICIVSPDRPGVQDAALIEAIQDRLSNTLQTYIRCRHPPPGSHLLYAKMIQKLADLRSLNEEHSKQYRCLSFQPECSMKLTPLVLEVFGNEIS

A word on the AC50: it is the concentration at which the activity in the assay is half-maximal. Regarding `Oc1ccc(Nc2ccccc2)cc1`, the AC50 is 0.0694 µM (active) in assay [1]; 3.14 µM (active) in assay [10]; 20 µM (active) in [13]; 3.97 µM (active) in [14]; 5.46 µM (active) in assay [16]; 7.39 µM (active) in assay [17]. In addition, the result in assay [2], in assay [3], in assay [4], in [5], in assay [6] and in assay [7] was inactive. In addition, the result in assay [8], in assay [9], in assay [11], in [12], in assay [15] and in [18] was inactive.
As for `CCc1c(Br)c(Br)c(Br)c(Br)c1Br`, the outcome in assay [1], in assay [2], in assay [3], in assay [4], in [5] and in assay [6] was inactive. Further, the outcome in [7], in [8], in assay [9], in assay [10], in assay [11] and in assay [12] was inactive. Also, the result in assay [13], in [15], in [16], in assay [17] and in assay [18] was inactive.
As to `O=C(Cl)C(F)(F)C(F)(F)C(F)(F)C(F)(F)C(F)(F)C(F)(F)C(F)(F)C(F)(F)F`, the AC50 in assay [1] is 41 µM (active); in [4], 45 µM (active) and 50.8 µM (active) and 49.9 µM (active); in assay [5], 50.8 µM (active) and 51.7 µM (active) and 52 µM (active); in [8] it was 30 µM (active); in [9], 58.5 µM (active) and 46.6 µM (active) and 47.3 µM (active); in assay [11], 30 µM (active). For the same molecule, the AC50 was 50 µM (active) and 48.6 µM (active) and 50.7 µM (active) in assay [12]; 55.3 µM (active) and 46.6 µM (active) and 46.1 µM (active) in assay [15]; 47.8 µM (active) and 53.7 µM (active) and 48.4 µM (active) in [18]. In addition, the result in assay [1], in assay [2], in [3], in assay [7], in assay [8] and in assay [10] was inactive. The result in assay [11], in assay [13] and in assay [17] was inactive.
